Only some compounds are listed: those with a hit (about 4.7% of all), similar ones and a draw of the others.
CCHF vOTU inh – blocks the CCHF virus ovarian tumor domain protease. CCHFV vOTU protease, Pep-AMC fluorescence. inhibition, % at 11.5 µM. hit rate 0.55% among 370,000. AID 651958; note: 0% = vehicle wells with enzyme and 100% = no enzyme wells
SARS 3CLpro inh – SARS-CoV 3CLpro protease inhibition | P0C6X7 | recombinant SARS-CoV 3CLpro, quenched FRET peptide cleavage | inhibition, % at 6 µM | hit rate 0.14% among 290,000; in the data active = inhibition above about 12%
Mtb FBA inh – inhibitors of M. tuberculosis fructose-bisphosphate aldolase; P9WQA3; purified M. tuberculosis FBA, fluorescence read-out; inhibition, % at 1 µM; hit rate 2.3% among 360,000; in the data active = inhibition above about 27%;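 note: 0% = vehicle and 100% = reference inhibitor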
DUSP3 inh – DUSP3 (human) phosphatase inhibition | hit rate 0.52% among 290,000 | recombinant VHR phosphatase, pNPP absorbance | inhibition, % at 13.3 µM | P51452; in the data active = inhibition above about 50%
RecA splice inh – blocks M. tuberculosis RecA intein splicing; inhibition, % (test concentration not listed); AID 2221; hit rate 0.75% among 290,000; cell-free RecA intein splicing, fluorescence; in the data active = inhibition above about 30%;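 note: 0% = vehicle wells and 100% = reference inhibitor control wells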
Target sequence (P9WHJ3 whole entry, looked up, canonical isoform): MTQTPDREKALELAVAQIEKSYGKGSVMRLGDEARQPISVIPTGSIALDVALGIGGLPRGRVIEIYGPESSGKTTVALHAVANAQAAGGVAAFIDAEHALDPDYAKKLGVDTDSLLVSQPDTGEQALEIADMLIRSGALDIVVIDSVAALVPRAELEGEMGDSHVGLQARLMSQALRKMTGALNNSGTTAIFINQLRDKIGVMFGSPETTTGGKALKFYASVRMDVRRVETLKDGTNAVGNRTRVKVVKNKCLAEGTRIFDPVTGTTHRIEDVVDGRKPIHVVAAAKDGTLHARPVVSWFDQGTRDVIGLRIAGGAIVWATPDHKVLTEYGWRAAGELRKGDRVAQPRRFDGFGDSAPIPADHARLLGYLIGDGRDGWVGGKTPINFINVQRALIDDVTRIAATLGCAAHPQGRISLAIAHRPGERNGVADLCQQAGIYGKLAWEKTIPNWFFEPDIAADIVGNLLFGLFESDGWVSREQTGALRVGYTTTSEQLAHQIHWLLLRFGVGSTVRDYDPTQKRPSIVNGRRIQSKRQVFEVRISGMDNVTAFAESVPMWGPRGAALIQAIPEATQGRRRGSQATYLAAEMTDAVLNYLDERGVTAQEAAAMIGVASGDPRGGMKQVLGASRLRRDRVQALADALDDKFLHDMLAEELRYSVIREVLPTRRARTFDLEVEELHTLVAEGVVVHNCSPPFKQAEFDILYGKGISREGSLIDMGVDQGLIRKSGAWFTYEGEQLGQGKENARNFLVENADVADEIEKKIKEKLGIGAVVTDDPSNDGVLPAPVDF
GDH-TPI counter – inhibits GDH-TPI coupling enzymes, artifact for Mtb FBA screen; GDH-TPI coupled enzyme counterscreen, NADH absorbance; inhibition, % at 4.8 µM; hit rate 1.2% among 360,000;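 note: 0% = DMSO wells and 100% = wells lacking the enzyme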
* marks the source's active call; other numbers are inactive results; i = inactive; x = no result shown; + = active, no number. Cut-off read from the data, not from the text of the source, unless noted: active = inhibition above about 30%; inactive = the rest.

SMILES	CCHF vOTU inh	SARS 3CLpro inh	Mtb FBA inh	DUSP3 inh	RecA splice inh	GDH-TPI counter
Cc1cccc(N2CN=c3s/c(=C\c4ccccn4)c(=O)n3C2)c1	-8.5	-6.3	-1.2	40.5	-2.8	64.1*
CCOc1ccc(C2=CC(=O)C[C@H](c3ccc(OC)cc3)C2)cc1	5.1	x	-3.3	x	x	16.4
COc1ccccc1-c1cc(-c2ccccc2)nc(SCC(=O)O)c1C#N	3.1	3.6	0.8	38.8	1.8	5.4
CC1=N/C(=C\c2ccc([N+](=O)[O-])cc2)C(=O)N1c1ccc(C)c(Cl)c1	-0.3	x	x	x	x	x
O=C(N/N=C/c1c(O)n(-c2ccccc2)c(=O)[nH]c1=O)c1ccncc1	12.1	-0.5	1.7	-6.9	-9.7	31.3*
COc1ccc(CCn2c(=N)c(C(=O)NCC3CCCO3)cc3c(=O)n4ccccc4nc32)cc1 (stereo unspecified)	6.7	-7.4	8.9	5.7	-2.1	11.8
CC[C@@H](CO)NC(=O)[C@@H]1C=C2c3cccc4[nH]cc(c34)C[C@H]2N(C)C1	-31.9	x	128.4*	x	x	-6.3
CC(C)c1nnc(SCC(=O)Nc2ccc3c(c2)OCCO3)n1C	8.0	-0.6	2.8	29.7	-3.9	-0.8
C[n+]1ccccc1/C=C/c1c(F)cccc1F	-9.3	-0.1	-1.2	16.6	1.8	44.8*
CCCCCCCCN1C(=O)[C@@H](CC(=O)NCCC(C)C)C[C@@]2(C(=O)OC)C1=C[C@H](C(C)(C)C)O[C@@H]2C	5.9	x	x	x	x	x
COC(=O)[C@]12C[C@H](CC(=O)N3CCCCC3)C(=O)N(Cc3ccco3)C1=C[C@H](C1CCCC1)O[C@@H]2C	5.0	x	x	x	x	x
CN(C)CCCNc1ccc(-c2n[nH]c(=O)c3ccccc23)cc1[N+](=O)[O-]	9.3	-0.7	-4.5	55.0*	-3.5	13.9
O=C(NN=Cc1ccccc1O)C(=O)Nc1ccc(F)cc1	13.7	x	x	x	x	x
CC(C)n1c(=O)c2ccccc2n1Cc1cn(Cc2ccccc2)nn1	-20.6	x	114.8*	x	x	x
COc1ccc(OC)c(NC(=O)C2(C)CCN2C(=O)C(C)(C)c2ccccc2)c1 (stereo unspecified)	-2.0	x	-1.9	x	x	4.0
Cc1ccc([C@@H]2CC=C(C(=O)O)[C@H](c3ccccc3)N2S(=O)(=O)c2ccc(C)cc2)cc1	0.0	x	3.4	x	x	2.5
N=c1c(C(=O)NCc2ccc(F)cc2)cc2c(=O)n3ccccc3nc2n1CC1CCCO1 (stereo unspecified)	-172.3	-3.4	+	30.7	i	13.4
CCOC(=O)Cc1csc(NS(=O)(=O)c2ccc3c4c(cccc24)C(=O)N3CC)n1	8.1	-2.9	-1.1	24.9	-6.3	8.5
CSc1nc(O)c(Nc2cccc(Cl)c2)c(=O)[nH]1	-1.4	-1.9	3.8	5.8	76.1*	6.0
O=C(O)CN1C(=O)/C(=C\c2ccccc2OCc2ccccc2)SC1=S	26.4	x	-1.7	x	x	17.9
COC(=O)c1[nH]c2ccccc2c1CN1CCOCC1	0.8	-0.8	3.5	55.7*	-1.6	-10.3
O=C(CN1CCN(Cc2ccccc2F)CC1)Nc1ccccc1Cl	-10.2	-0.6	-0.6	-3.3	2.3	-5.7
NC(=O)c1ccccc1NC(=O)C1CCCO1 (stereo unspecified)	-0.6	0.7	6.3	4.9	-0.3	13.7
O=c1cc(C(F)(F)F)[nH]c2c(C(F)(F)F)cccc12	x	3.5	+	3.9	-2.8	24.2
CNc1nc(NCc2ccccc2)c2sccc2n1	13.3	x	7.1	x	x	6.2
SMILES	CCHF vOTU inh	SARS 3CLpro inh	Mtb FBA inh	DUSP3 inh	RecA splice inh	GDH-TPI counter
CS(=O)(=O)Nc1ccc(C2=NN(S(C)(=O)=O)C(c3ccc4c(c3)OCO4)C2)cc1 (stereo unspecified)	-29.3	1.6	140.6*	-8.5	-2.4	12.2
COc1nccnc1NS(=O)(=O)c1ccc(N=Cc2c(C)[nH]n(-c3ccc(C)c(C)c3)c2=O)cc1	-8.5	0.2	-0.8	18.8	4.8	32.5*
COc1cc2c(cc1OC)C(CCc1ccccc1)=NCC2	-247.7	1.8	157.8*	-0.1	-41.9	24.1
COc1cc(C)nc(Nc2nc(C)c(C(C)=O)s2)n1	15.2	-0.6	-3.1	-6.1	3.4	34.8*
C=CCn1c(CNC(=O)c2ccccc2F)nnc1SCc1nc2ccccc2c(=O)[nH]1	2.2	7.3	9.4	51.9*	-3.2	-5.5
CC(=O)C1=C(O)C(=O)N(c2ccc(O)cc2)C1c1cccc([N+](=O)[O-])c1 (stereo unspecified)	-3.8	3.7	1.8	6.5	-0.7	31.6*
S=c1[nH]nc(C2CCCCC2)n1/N=C/C(Cl)=C\c1ccccc1	-4.9	8.4	3.6	16.5	10.1	7.2
CCOC(=O)C1=C(CC)Nc2ccccc2N=C1NC(=O)c1cc(S(=O)(=O)N(C)C)ccc1Cl	-3.1	4.9	1.1	31.0	-4.0	13.7
COc1cc(OC)c(NC(=O)CC2SC(N)=NC2=O)cc1Cl (stereo unspecified)	4.9	x	-1.2	x	x	3.5
COc1cc2c(c(OC)c1)C(=O)O[C@H](C)C[C@@H]1O[C@H]1CCCCC(=O)C2	-3.2	x	x	x	x	x
COc1cc(/C=C(\CC(=O)O)c2nc3ccccc3s2)cc(OC)c1O	13.9	-1.1	6.6	12.5	-23.5	38.9*
CC(C)CC(=O)/C(=C\c1ccc(Cl)cc1Cl)n1cncn1	x	4.9	0.0	-1.5	43.5*	7.8
CCOc1ccc(/C=N/NC(=O)C(=O)NCc2ccco2)cc1	9.9	2.8	-1.1	21.9	1.1	33.1*
COc1cc(/C=C2\SC(=O)N(CC(=O)Nc3ccc(C)cc3)C2=O)cc(Cl)c1OCC(=O)O	-7.3	0.3	-2.3	x	4.6	33.3*
CCCCc1ccc(/C=C2\C(=O)c3ccccc3C(O)=C2C(=O)OCC)cc1	x	6.3	x	-4.4	35.1*	x
CC(C)Oc1ccc(C(=O)N/N=C/c2ccc(-c3ccc(S(=O)(=O)Nc4ncccn4)cc3)o2)cc1	-4.9	-2.5	30.9*	15.8	-0.8	49.5*
CCCn1nc(C(=O)Oc2ccc3c(C)cc(=O)oc3c2)c2ccccc2c1=O	-379.8	-1.4	+	7.3	-4.8	6.2
NC(=O)[C@H](Cc1cc2ccccc2s1)NC(=O)[C@@H]1CC2(CC(c3cccc(NC(=O)[C@@H]4CCC(=O)N4)c3)=NO2)CN1C(=O)/C=C/c1c(F)cccc1Cl (stereo partly specified)	x	5.0	-2.5	7.1	32.7*	3.1
CCOCCCNC(=O)C1CCN(S(=O)(=O)c2cc3c(cc2Br)CCN3C(=O)CC)CC1	-1.8	x	x	x	x	x
COc1ccc(OC)c(C2Nc3ccccc3NC3=C2C(=O)CC(C)(C)C3)c1 (stereo unspecified)	6.0	-0.3	-0.8	6.1	0.2	19.5
Nc1ccc2cc3[nH]c4cc(N)ccc4c3nc2c1	-68.1	x	13.9	x	x	18.8
CC(C)=CCC[C@H](C)CC1Cc2[nH]c(=S)[nH]c(=O)c2C(c2ccc(F)cc2)O1 (stereo partly specified)	-0.5	x	3.0	x	x	x

Compound activity: PubChem BioAssay, several laboratories
